Assay results as given in PubChem BioAssay AID743279 (National Center for Advancing Translational Sciences (NCATS), 2014).
Among all 360,000 compounds or so, about 17,000 (4.7%) were called active. Inconclusive results (about 5%) are left out. The list comes from a sample in which actives are over-represented; it also holds similar structures and randomly drawn compounds. Values without a mark were called inactive. No stated cut-off is given here; in the data, active means activity change below about -50%; inconclusive means mostly about -30% to -49%; inactive means weaker than that.
On the % scale 0 is the no-effect control and ±100 the full control effect.

Experiment: qHTS for Inhibitors of Inflammasome Signaling: IL-1-beta AlphaLISA Primary Screen
Conditions: THP-1 LPS/ATP IL-1B secretion, 16 h; at 57.5 µM, active compounds read low
Description: Inflammasomes are a set of intracellular multi-protein complexes that enable autocatalytic activation of inflammatory caspases and drive the innate immune response to counter harmful agents. […] A qHTS assay, based on AlphaLISA technology, was developed to screen the Molecular Libraries Small Molecule Repository (MLSMR) to look for novel inflammasome inhibitors. The assay detects IL-1B using AlphaLISA anti-IL-1B acceptor and donor beads. A decreased emission signal, indicating reduced IL-1B secretion, is the desired outcome for this assay. NIH Chemical Genomics Center [NCGC] NIH Molecular Libraries Probe Centers Network [MLPCN] MLPCN Grant: MH095513 Assay Provider: Shyam Biswal Ph.D., Johns Hopkins University Immunity. 2012 Jul 27;37(1):85-95. PMID: 22819042 [2] Curr Pharm Des. 2012;18(16):2320-8. PMID: 22390695
Three microliters containing 3000 THP-1 cells were dispensed into the wells of solid, white, tissue culture treated Greiner 1,536-well plates. Library compounds and positive control, Glyburide, were pin-transferred (23 nL) by a Kalypsys pin-tool equipped with a 1,536-pin array, resulting in final compound concentration ranges of 2.5 nM to 57.5 uM. After 1 hr of cell culture incubation (37 °C, 5% CO2), 1 microL of 1 microg/mL lipopolysaccharide (250 ng/mL, final) and 5 mM ATP (1.25 mM, final) were added to stimulate the cells. After 16 hr of cell culture incubation with the compounds, 1.5 uL of anti-IL-1B acceptor beads (6 ug/mL, final) and biotinylated antibody (0.6 nM, final) were added to the plate, followed by a 1 hr incubation at ambient temperature. To detect the secreted IL-1B, 1.5 uL of AlphaLISA SA-Donor beads (24 ug/mL, final) were added, followed by 30 min of incubation in the dark at ambient temperature. The AlphaLISA signal was read by a PerkinElmer EnVision plate reader with an ultrasensitive luminescence detector and 1536 Plate HTS AlphaScreen aperture (excitation of 680nm and emission of 615nm).
For CC(C)(C)c1cc(P(=O)(c2ccccc2)c2ccccc2)ccc1O, the activity change was -66.1% (active). CCO/N=C(/C)c1c(O)cc(-c2ccccc2)n(-c2ccccc2)c1=O gave an activity change of 17.3%. For CCN(C(=O)CSc1ncn[nH]1)c1cccc2ccccc12, the activity change was 19.5%. For O=C1C=CC(=O)N1c1ccc(N2CCCCC2)cc1, the activity change was -102% (active). Cn1cnc(S(=O)(=O)N2C[C@@H](O)COC[C@@H]3O[C@H](CC(=O)NC4CCC4)CC[C@H]32)c1 gave an activity change of 3.76%. For CCc1nc2ccc(C(=O)Nc3ccc(OC)c(OC)c3)cn2c1N(C)C(=O)c1cccc(OC)c1, the activity change was -8.18%. CC1CN(CCOc2ccccc2[N+](=O)[O-])CC(C)O1 (centres undefined) gave an activity change of 7.14%. With CCc1c(-c2ccc(F)cc2)ncn1Cc1cccc(-c2ccccc2)c1 the activity change was 4.55%. O=C(CCN1C(=O)c2ccccc2C1=O)C1=NN[C@@H]2C(=O)N(c3ccc(F)cc3)C(=O)[C@H]12 showed an activity change of 5.83%. O=C(CN1C(=O)NC2(CCCCC2)C1=O)NCCc1c[nH]c2ccccc12 showed an activity change of 0%. CCOC(=O)[C@]12CCCC=C1N(Cc1ccc3c(c1)OCO3)C(=O)[C@H](CC(=O)N1CCN(C(=O)c3ccco3)CC1)C2 showed an activity change of -17.6%. Work on Cc1cccc(C)c1-n1nnnc1C(CCc1ccccc1)N1CCN(C/C=C/c2ccccc2)CC1 (centres undefined) yielded an activity change of -7.14%. With CC1(C(=O)NCc2ccc3c(c2)OCO3)CCN1CCc1ccccc1 (centres undefined) the activity change was 10.6%. In the case of CCC(=O)Nc1ccc(C(=O)CSc2nnc(CNc3ccc(Cl)cc3)o2)cc1OC, the activity change is reported as -55.7% (active). O=C1CC(c2ccccc2)C(=O)N2C(=O)CC(c3ccccc3)C(=O)N12 (centres undefined) gave an activity change of -11.1%. OC[C@H]1O[C@@H](c2nc(-c3nc(-c4ccc(F)cc4)no3)cs2)[C@H](O)[C@@H](O)[C@H]1O gave an activity change of 2.39%. Molecule OC(c1ccc(F)cc1)c1ncc(-c2cccc(C(F)(F)F)c2)[nH]1 (centres undefined) has an activity change of -20.2%. Molecule Cc1nn(-c2ccc(F)cc2)c(Cl)c1/C=C(/CCC(=O)O)c1nc2ccccc2s1 has an activity change of 19.2%. Work on CCCc1c(C)nc2scc(-c3ccc(Cl)cc3)n2c1=O yielded an activity change of 26.4%. Work on COC(c1ccccc1)(c1ccccc1)C(Oc1nc(C)cc(C)n1)C(=O)O (centres undefined) yielded an activity change of 17.2%. With O=C(/C=C/c1ccc2c(c1)OCCO2)c1ccc(O)cc1 the activity change was -103% (active). With O=C(C=CC(=O)Nc1ccc(F)cc1F)Nc1ccc(F)cc1F the activity change was 36.7%. In the case of COCCNc1nc(Nc2ccccc2Cl)c2sc(-c3ccccc3)cc2n1, the activity change is reported as -12.6%. In the case of CN(NC(=O)c1ccccc1F)c1nc(C(F)(F)F)nc2ccccc12, the activity change is reported as 94.2%. With CC(OC(=O)c1cccnc1Cl)C(=O)NC1CCCCC1 (centres undefined) the activity change was -3.91%. For COc1ccc(CNC(=O)Cc2ccc(-c3ccccc3)cc2)cc1OC, the activity change was 0.934%. In the case of O=S1(=O)CCOC[C@H](Cc2ccccc2)N1Cc1ccccc1Br, the activity change is reported as -7.15%. For CN(Cc1ccccc1F)C(=O)C(Cc1ccccc1)NC(=O)c1ccccc1 (centres undefined), the activity change was -84.2% (active). With COc1ccc(-c2oc3ncn(Cc4ccco4)c(=N)c3c2-c2ccc(OC)cc2)cc1 the activity change was -65.2% (active). For CN(/N=C/c1ccccc1)C(=S)c1ccccc1, the activity change was 1.93%. Molecule CC(C)C[C@H](NC(=O)Nc1cccc(C(F)(F)F)c1)C(=O)O has an activity change of 34.5%. For c1ccc2cc3c(NCCN4CCOCC4)ccnc3cc2c1, the activity change was -83.2% (active). Work on Cc1ccc(S(=O)(=O)N2CCN(C(=O)c3cccs3)CC2)cc1 yielded an activity change of 0%. With O=C(N/N=C\c1cc2c(cc1Cl)OCO2)c1ccc(Br)s1 the activity change was 7.39%. With Cc1cccc2cc(CN(Cc3nnnn3Cc3ccccc3)C3CCCC3)c(=O)[nH]c12 the activity change was -64.3% (active). Work on CSCCC(C(=O)NC(C)(C)C)n1c(-c2ccccc2)nc2ccccc21 (centres undefined) yielded an activity change of 15.5%. In the case of Cc1cccc(-c2ncc(CN3CCC(CO)(CCCc4ccccc4)CC3)cn2)c1, the activity change is reported as -19.1%. With COc1cccc(C2c3[nH]c4ccccc4c3CCN2Cc2cccc(C)n2)c1 (centres undefined) the activity change was -5.35%. With NC1=NC(c2ccc([N+](=O)[O-])cc2)N(c2ccc(F)cc2)C(N)=N1 (centres undefined) the activity change was -52.3% (active). CCc1cc2c(NC(Cc3ccccc3)C(=O)O)ncnc2s1 (centres undefined) gave an activity change of 0%. CCCc1nn2c(=O)cc(CSCC(=O)Nc3cccc(C)c3)nc2s1 showed an activity change of 19.5%. Work on COc1ccc(NC(=O)CC2SC(N3CCCCC3)=NC2=O)cc1OC (centres undefined) yielded an activity change of 3.71%. Work on Cc1cccc(NC(=O)c2sc3nc(N4CCOCC4)c4c(c3c2N)CCCC4)c1 yielded an activity change of 11.3%. For CCOc1ccc(NC(=O)COc2ccc(S(=O)(=O)N3CCCC3)cc2)cc1, the activity change was 5.76%. For COc1cccc(C(O)c2ncc(-c3ccc4ccccc4c3)[nH]2)c1 (centres undefined), the activity change was 18.2%. With CCc1nc(C)cn1S(=O)(=O)c1cc(OC)c(C)cc1C the activity change was 30.3%. COc1ccc(Cl)cc1NC(=O)CN(C)C(=O)c1cc2ccccc2cc1OC showed an activity change of 5.95%. For O=C(CC(CC(=O)c1ccccc1)c1ccco1)c1ccccc1, the activity change was 13.9%. Molecule O=C(C1CC1)N1N=C2CCCCC2C1(O)C(F)(F)F (centres undefined) has an activity change of -13%. For CCCc1ccc(C(O)c2ncc(-c3cccc(OC)c3)[nH]2)cc1 (centres undefined), the activity change was 26%. In the case of COc1cccc(OCc2nnc3n2N=C(c2ccccc2)C(CC(=O)O)S3)c1 (centres undefined), the activity change is reported as 29.1%. With C=CCNC(=O)CCCC(=O)NCC=C the activity change was 0%. For O=C1N[C@@H](c2ccccc2)COC(=O)[C@H](Cc2ccc(F)cc2)C/C=C\C[C@@H]1CC(=O)N(CCO)Cc1ccccc1, the activity change was -68.1% (active). In the case of COc1ccc(CC(N)c2csc(NC(=O)Nc3ccc(C(C)C)cc3)n2)cc1 (centres undefined), the activity change is reported as -108% (active). Molecule Cc1cccc(C(=O)NC(=S)N(C)C2CCCCC2)c1 has an activity change of -1.28%. Work on COc1ccc(-c2[nH]ncc2/C=N/NC(=O)c2cc(Br)ccc2O)c(OC)c1 yielded an activity change of 86.3%. Cc1cc(C)cc(OCC(=O)O/N=C(\N)Cc2ccc([N+](=O)[O-])cc2)c1 showed an activity change of -24.7%. With COc1cc(SC#N)ccc1N=Cc1c(C)[nH]n(-c2ccc(C)cc2)c1=O the activity change was -83.8% (active). N#Cc1ccc(OCc2nnc(-c3ccc([N+](=O)[O-])cc3)o2)cc1 showed an activity change of -1.57%. In the case of Cc1nn(-c2ccccc2)c(Cl)c1/C=C/C(=O)c1ccc(O)cc1, the activity change is reported as -94.5% (active). In the case of C[C@@H]1CN([C@@H](C)CO)C(=O)c2c(c3ccccc3n2C)-c2ccccc2CO[C@H]1CN(C)C(=O)C1CC1, the activity change is reported as 23%. Work on Cc1ccccc1S(=O)(=O)NC(=O)C1(C)CCN1C(=O)Cc1ccc(Cl)cc1Cl (centres undefined) yielded an activity change of -18.4%. Work on COc1ccc(CNC(=O)C2CCN(C(=O)c3ccccc3)CC2)cc1 yielded an activity change of 0%. In the case of O=C(COC(=O)/C=C/c1ccc(OC(F)F)cc1)NC1CCCCC1, the activity change is reported as 17.5%. Work on COc1ccc(/C=C2/SC(=O)N(CCCCCC(=O)Nc3ccccc3C(=O)O)C2=S)cc1 yielded an activity change of 34.4%. Cc1cccc(N(C(=O)c2sc(C)nc2C)C(C(=O)NCC2CCCO2)c2ccccc2)c1 (centres undefined) showed an activity change of 17.8%. In the case of CCOC(=O)C1=C(C)N(C[C@@H]2CC[C@@H](Cc3ccc(-c4ccccc4)cc3)O2)C(=O)NC1c1ccc([N+](=O)[O-])cc1 (some centres undefined), the activity change is reported as -63.7% (active). With O=C1N=C(N2CCc3ccccc3C2)S/C1=C\c1ccc(O)cc1 the activity change was -63.2% (active). In the case of CCNC(=O)COC(=O)/C=C/c1c(C)nn(Cc2cccc(OC)c2)c1Cl, the activity change is reported as -4.38%. For CCOc1ccc(CCN2C(=S)N([C@@H](CC(C)C)CN3CCC[C@@H]3CN3C(=S)NC[C@@H]3Cc3ccc(O)cc3)C[C@@H]2Cc2ccc(O)cc2)cc1, the activity change was -64.1% (active). COc1cc(OC)cc(C(=O)N[C@H](C(=O)OCC(=O)NC(C)c2ccccc2)C(C)C)c1 (some centres undefined) gave an activity change of 0%. For Cc1cc(C(=O)OCC(=O)N2c3ccccc3NC(=O)C2(C)C)c(C)n1-c1ccccc1, the activity change was -78.6% (active). Molecule C=CCc1cc(S(=O)(=O)c2ccc(O)c(CC=C)c2)ccc1O has an activity change of 8.87%. CCN1C(=O)[C@H]2[C@@H](c3ccc(C(F)(F)F)cc3)N[C@]3(CCCN(Cc4ccc(Br)cc4)C3=O)[C@H]2C1=O showed an activity change of -19.9%. COC(=O)c1ccc2nc(-c3ccc(F)cc3)c(Cc3ccc(C)cc3)n2c1 gave an activity change of 14.8%. For Cc1cc(O)ccc1NC1=CC(=O)CC(C)(C)C1, the activity change was -0.895%. Molecule CC(C)c1cc(C(=O)O)n[nH]1 has an activity change of -10.8%. Molecule CCOC(=O)C1(Cc2ccc(Cl)cc2)CCN(C(=O)C2=NNC(=O)CC2)CC1 has an activity change of 5.99%. Work on O=C(NNC(=O)c1ccccc1O)c1ccccc1O yielded an activity change of 67.1%. Molecule Cc1ccc(-c2cnc(C(O)c3cccc(C)c3C)[nH]2)cc1 (centres undefined) has an activity change of -19.2%. For Cc1ccc(C(NC(=O)C2CCN(CCOc3ccc(Cl)cc3Cl)CC2)c2ccccn2)cc1 (centres undefined), the activity change was -68.4% (active). For O=C(O)c1ccc2c(=O)n3c(nc2c1)/C(=C/c1ccc(Cl)c([N+](=O)[O-])c1)CC3, the activity change was -64.3% (active). Work on O=C(CSc1n[nH]c(=O)n1-c1ccccc1)Nc1ccccc1C(F)(F)F yielded an activity change of 14.4%. Cc1cc(OC(=O)c2ccccc2)c([N+](=O)[O-])c(=O)[nH]1 gave an activity change of -9.86%. Cc1cc(Br)cn2c(Cc3ccccc3C(F)(F)F)c(C3CCCCC3)nc12 showed an activity change of 1.07%. In the case of CCOC(=O)c1ccn(S(=O)(=O)c2ccc(C)cc2)c1-c1ccccc1, the activity change is reported as 40.2%. In the case of Cc1ccc(S(=O)(=O)CCC(=O)OCC(=O)N(C)Cc2ccccc2)cc1, the activity change is reported as 8.91%. Molecule COc1cccc(-c2noc(C3CCCN(C(=O)c4ccc(F)cc4)C3)n2)c1 (centres undefined) has an activity change of -17.2%. In the case of CS(=O)(=O)c1sc(C(=O)NC(=S)Nc2ccc(OC(F)(F)F)cc2)c2c1C=CCC2, the activity change is reported as 21.9%. O=C(c1ccncc1)N1CCN(c2ccc3ccccc3n2)CC1 gave an activity change of 5.08%. In the case of COc1cc2c(cc1OC)C(Cc1cc(OC)c(OC)cc1[N+](=O)[O-])=NCC2, the activity change is reported as -58.9% (active). COc1ccc(S(=O)(=O)N2CCN(CC(=O)N3CCNC3=O)CC2)cc1OC gave an activity change of -22%. CCc1cc2c(NC3CCCC3)ncnc2s1 gave an activity change of -11.8%. For C[C@H]1COc2cc(N3CCSCC3)ccc2S(=O)(=O)N1, the activity change was 26.2%.
